# From PubChem BioAssay (NCATS)
# Inconclusive results are not listed. Calls of active or inactive are those of the source. Unless noted, calls come from the whole dose curve.
# Assays:
# [1] = biological target: Bile acid receptor (Homo sapiens) (UniProt Q96RI1); assay: qHTS assay for small molecule antagonists of farnesoid X receptor signaling (AID 588526); note: potency is the fitted concentration of half-maximal effect
# Summary of the method: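 Antagonist mode: titrated compounds tested against chenodeoxycholic acid stimulation (normalized to 50 uM CDCA and DMSO) in GeneBLAzer HEK293T cells for 16 h. Beta-lactamase read by CCF4 fluorescence; IC50 from Hill fits.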
# [2] = biological target: Bile acid receptor (Homo sapiens) (UniProt Q96RI1); assay: qHTS assay for small molecule agonists of farnesoid X receptor signaling (AID 588527); conditions: HEK293T FXR-UAS-bla, beta-lactamase ratio, 16 h; activation: stronger effect = higher value;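 note: series mostly up to about 77 µM; 0% = vehicle basal and 100% = reference agonist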
# Summary of the method: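 Quantitative HTS used FXR-UAS-bla HEK293T cells with 16 h compound incubation at 37 C. EC50 values came from concentration-response curves normalized to chenodeoxycholic acid.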
# [3] = biological target: Glucocorticoid receptor (Homo sapiens) (UniProt P04150); assay: qHTS assay for small molecule antagonists of glucocorticoid receptor signaling (AID 588533; active = well fitted inhibition curve with a large enough effect in the signal ratio, with a control signal flat, not every such curve was filed as active; the % refers to the signal ratio;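 note: cells stimulated with 2 nM dexamethasone as agonist; % is set by controls: 0 for no effect and ±100 for the full control effect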)
# Glucocorticoid receptor (Homo sapiens), sequence (P04150 whole entry, looked up): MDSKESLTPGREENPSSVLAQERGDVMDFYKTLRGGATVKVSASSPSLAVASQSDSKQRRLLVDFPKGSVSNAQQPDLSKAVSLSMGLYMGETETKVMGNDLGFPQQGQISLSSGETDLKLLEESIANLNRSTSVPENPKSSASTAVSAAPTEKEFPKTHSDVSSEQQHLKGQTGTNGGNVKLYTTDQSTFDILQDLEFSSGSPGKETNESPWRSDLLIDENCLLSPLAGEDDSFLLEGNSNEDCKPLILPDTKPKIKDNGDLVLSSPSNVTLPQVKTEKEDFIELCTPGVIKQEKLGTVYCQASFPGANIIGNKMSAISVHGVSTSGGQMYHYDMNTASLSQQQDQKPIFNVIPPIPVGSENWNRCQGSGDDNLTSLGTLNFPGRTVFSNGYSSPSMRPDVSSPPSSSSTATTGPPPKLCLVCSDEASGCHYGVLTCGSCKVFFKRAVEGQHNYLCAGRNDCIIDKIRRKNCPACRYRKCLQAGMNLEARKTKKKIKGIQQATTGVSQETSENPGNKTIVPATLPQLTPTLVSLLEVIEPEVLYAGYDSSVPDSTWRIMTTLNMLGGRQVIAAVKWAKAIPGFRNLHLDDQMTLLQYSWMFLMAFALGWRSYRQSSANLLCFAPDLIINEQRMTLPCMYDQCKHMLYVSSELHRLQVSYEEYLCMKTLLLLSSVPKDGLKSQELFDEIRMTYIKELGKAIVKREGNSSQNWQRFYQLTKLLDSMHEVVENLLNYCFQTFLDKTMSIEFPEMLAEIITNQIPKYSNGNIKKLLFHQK
# Summary of the method: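 Antagonist-mode qHTS: compound titrations added to GRE-bla HeLa cells, then dexamethasone 2 nM final; 18 h, 37 C. CCF4 FRET fluorescence normalized to dexamethasone and DMSO; IC50 from Hill fit.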
# [4] = biological target: Thyroid hormone receptor beta (Homo sapiens) (UniProt P10828); assay: qHTS assay for small molecule antagonists of thyroid hormone receptor beta signaling (AID 588547; active = well fitted inhibition curve with a large enough effect in the signal ratio, with a control signal flat, not every such curve was filed as active; the % refers to the signal ratio;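 note: cells stimulated with 0.4 nM T3 agonist during compound exposure; series mostly up to about 77 µM; % is set by controls: 0 for no effect and ±100 for the full control effect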); conditions: TR-UAS-bla HEK293, beta-lactamase ratio, antagonist mode, 18 h
# Thyroid hormone receptor beta (Homo sapiens), sequence (P10828 whole entry, looked up): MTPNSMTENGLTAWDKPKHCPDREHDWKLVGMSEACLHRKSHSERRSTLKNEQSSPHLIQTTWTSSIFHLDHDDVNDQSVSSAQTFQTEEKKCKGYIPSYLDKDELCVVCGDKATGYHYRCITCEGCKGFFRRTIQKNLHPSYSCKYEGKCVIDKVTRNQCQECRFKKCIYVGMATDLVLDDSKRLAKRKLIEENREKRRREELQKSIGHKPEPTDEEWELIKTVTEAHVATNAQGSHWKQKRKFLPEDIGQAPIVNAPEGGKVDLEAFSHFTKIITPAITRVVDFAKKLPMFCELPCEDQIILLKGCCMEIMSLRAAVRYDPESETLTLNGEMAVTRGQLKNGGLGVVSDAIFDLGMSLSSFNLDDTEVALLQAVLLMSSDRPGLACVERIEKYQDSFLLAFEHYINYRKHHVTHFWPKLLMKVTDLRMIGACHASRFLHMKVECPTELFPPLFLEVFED
# Summary of the method: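 TR-UAS-bla GripTite HEK293 cells in 2% charcoal/dextran FBS medium; compounds 0.59 nM to 92 uM with T3 at 0.4nM final, 18 h at 37 C. Beta-lactamase read by CCF4 fluorescence (460/530 nm); Hill fits gave IC50 and efficacy.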
# [5] = qHTS assay for small molecule agonists of the antioxidant response element (ARE) signaling pathway (AID 651741; active = well fitted activation curve with a large enough effect in the signal ratio; the % refers to the signal ratio; note: potency is the fitted concentration of half-maximal effect; for activation: % of control where 0% means no effect)
# Summary of the method: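 Stably integrated ARE-beta-lactamase reporter HepG2 cells; 16 h compound incubation, 37 C; LiveBLAzer FRET substrate 2 h at room temperature; fluorescence intensity.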
# [6] = qHTS assay for small molecule antagonists of peroxisome proliferator-activated receptor delta signaling (AID 588535); conditions: HEK293T PPARd-UAS-bla, beta-lactamase FRET ratio, 18 h; 460 nm channel;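 note: cells co-treated with a PPAR-delta agonist as stimulator during compound exposure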
# Summary of the method: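 Fluorescence from CCF4-loaded GeneBLAzer PPAR-delta-UAS-bla HEK293T cells (2 hrs RT loading) quantified reporter inhibition after an 18 hr, 37 C compound exposure across a titration.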
# [7] = qHTS assay for small molecule agonists of retinoid X receptor alpha signaling (AID 588544); conditions: HEK293T RXRa-UAS-bla, beta-lactamase reporter, 18 h; 530 nm emission
# [8] = biological target: Androgen receptor (Homo sapiens) (UniProt P10275); assay: qHTS assay for small molecule agonists of androgen receptor signaling (AID 588515; active = well fitted curve in the direction sought with a large enough effect in the signal ratio, with a control signal flat; the % refers to the signal ratio; note: % is set by controls: 0 for no effect and ±100 for the full control effect); conditions: AR-UAS-bla HEK293, beta-lactamase ratio, agonist 16 h; stronger effect = higher value
# Androgen receptor (Homo sapiens), sequence (P10275 whole entry, looked up): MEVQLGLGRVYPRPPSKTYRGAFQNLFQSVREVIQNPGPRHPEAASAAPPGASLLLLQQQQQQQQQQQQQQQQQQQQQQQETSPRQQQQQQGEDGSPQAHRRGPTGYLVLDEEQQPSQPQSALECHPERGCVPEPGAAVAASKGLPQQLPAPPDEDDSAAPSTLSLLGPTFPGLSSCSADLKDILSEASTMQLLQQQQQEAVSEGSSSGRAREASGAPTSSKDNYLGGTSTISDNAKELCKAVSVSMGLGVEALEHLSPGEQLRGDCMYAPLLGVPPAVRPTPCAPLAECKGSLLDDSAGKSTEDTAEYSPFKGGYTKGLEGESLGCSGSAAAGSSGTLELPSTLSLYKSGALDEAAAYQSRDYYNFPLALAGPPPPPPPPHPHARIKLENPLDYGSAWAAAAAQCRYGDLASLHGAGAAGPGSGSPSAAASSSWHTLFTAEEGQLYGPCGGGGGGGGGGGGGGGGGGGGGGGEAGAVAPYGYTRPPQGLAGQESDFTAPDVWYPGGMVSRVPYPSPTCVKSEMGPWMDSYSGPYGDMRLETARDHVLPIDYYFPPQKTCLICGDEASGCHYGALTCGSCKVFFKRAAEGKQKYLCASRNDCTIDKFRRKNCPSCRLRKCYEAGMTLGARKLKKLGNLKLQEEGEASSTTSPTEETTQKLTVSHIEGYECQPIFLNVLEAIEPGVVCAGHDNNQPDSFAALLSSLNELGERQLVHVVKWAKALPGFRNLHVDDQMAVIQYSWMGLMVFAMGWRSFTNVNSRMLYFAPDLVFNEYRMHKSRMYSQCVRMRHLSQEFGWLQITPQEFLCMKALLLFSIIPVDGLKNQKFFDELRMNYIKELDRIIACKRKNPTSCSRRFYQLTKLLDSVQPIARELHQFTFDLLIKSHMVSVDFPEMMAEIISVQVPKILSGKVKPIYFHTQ
# Summary of the method: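 Stimulation of an AR-responsive β-lactamase reporter in GripTite HEK293 cells was measured after 16 h compound exposure at 37 °C, via CCF4 fluorescence after 2 h RT. EC50 from Hill fits, normalized to R1881 at 30 nM.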
# [9] = qHTS assay for small molecule activators of the human pregnane X receptor (PXR) signaling pathway (AID 720659; call rule not given here; note: 0% is about no effect)
# [10] = biological target: Peroxisome proliferator-activated receptor gamma (Homo sapiens) (UniProt P37231); assay: qHTS assay for small molecule antagonists of peroxisome proliferator-activated receptor gamma signaling (AID 588537; active = well fitted inhibition curve with a large enough effect in the signal ratio, with a control signal flat, not every such curve was filed as active; the % refers to the signal ratio;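 note: reporter cells co-stimulated with 50 nM rosiglitazone agonist during compound treatment; % of control where 0% means no effect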)
# Peroxisome proliferator-activated receptor gamma (Homo sapiens), sequence (P37231 whole entry, looked up): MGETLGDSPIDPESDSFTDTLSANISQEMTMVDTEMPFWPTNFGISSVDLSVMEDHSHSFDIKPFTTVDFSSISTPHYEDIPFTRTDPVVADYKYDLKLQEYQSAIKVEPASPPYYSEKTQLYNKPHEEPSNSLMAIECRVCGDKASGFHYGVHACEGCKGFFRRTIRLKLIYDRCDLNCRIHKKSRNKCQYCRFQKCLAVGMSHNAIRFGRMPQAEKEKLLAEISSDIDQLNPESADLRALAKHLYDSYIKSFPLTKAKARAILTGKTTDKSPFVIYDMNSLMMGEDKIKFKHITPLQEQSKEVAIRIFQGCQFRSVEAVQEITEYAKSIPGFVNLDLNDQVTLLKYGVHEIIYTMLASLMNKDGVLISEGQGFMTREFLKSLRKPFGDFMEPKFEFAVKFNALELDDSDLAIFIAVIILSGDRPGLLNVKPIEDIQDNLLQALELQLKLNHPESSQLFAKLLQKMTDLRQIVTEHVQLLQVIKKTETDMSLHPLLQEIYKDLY
# Summary of the method: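 Fluorescence at 460 and 530 nm (405 nm excitation) reported beta-lactamase cleavage of CCF4 after 2 h room-temperature loading. HEK293 reporter cells in 1% charcoal/dextran-treated FBS had received compound and rosiglitazone for 16 h.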
# [11] = biological target: Androgen receptor (Homo sapiens) (UniProt P10275); assay: qHTS assay for small molecule antagonists of androgen receptor signaling (AID 588516; active = well fitted curve in the direction sought with a large enough effect in the signal ratio, with a control signal flat, not every such curve was filed as active; the % refers to the signal ratio; note: % is set by controls: 0 for no effect and ±100 for the full control effect)
# Summary of the method: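 Antagonist mode: inhibition of R1881-stimulated (10 nM final) bla reporter in GeneBLAzer AR HEK 293 cells, 16 h at 37C, compounds titrated. IC50 and efficacy from Hill-equation fits of 405/460–530 nm FRET ratios.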
# [12] = biological target: Cytochrome P450 3A4 (Homo sapiens) (UniProt P08684); assay: qHTS Assay for Inhibitors and Substrates of Cytochrome P450 3A4 (AID 884; active = well fitted curve in the direction sought with a large enough effect; an effect the other way counts as inactive or inconclusive; note: potency is the fitted concentration of half-maximal effect; nearly all actives have a fitted effect of over 50% in size)
# Cytochrome P450 3A4 (Homo sapiens), sequence (P08684 whole entry, looked up): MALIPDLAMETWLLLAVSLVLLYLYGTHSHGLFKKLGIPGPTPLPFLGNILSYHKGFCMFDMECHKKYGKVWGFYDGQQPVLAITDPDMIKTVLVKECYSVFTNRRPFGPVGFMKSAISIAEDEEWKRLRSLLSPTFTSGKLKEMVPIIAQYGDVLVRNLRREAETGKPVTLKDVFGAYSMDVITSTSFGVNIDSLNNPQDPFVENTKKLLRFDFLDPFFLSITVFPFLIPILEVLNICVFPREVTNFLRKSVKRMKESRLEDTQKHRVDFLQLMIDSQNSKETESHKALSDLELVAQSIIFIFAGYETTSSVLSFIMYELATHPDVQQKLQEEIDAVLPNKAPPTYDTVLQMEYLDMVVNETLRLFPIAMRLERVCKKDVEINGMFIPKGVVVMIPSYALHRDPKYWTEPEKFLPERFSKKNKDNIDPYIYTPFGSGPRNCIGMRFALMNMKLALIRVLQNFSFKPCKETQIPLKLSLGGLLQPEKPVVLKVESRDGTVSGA
# Summary of the method: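 Luminescent readout of luciferin produced by CYP3A4 (20 nM) dealkylation of Luciferin-PPXE, 25 uM (its KM). NADPH-driven reaction ran 60 min at RT after 10 min compound preincubation; data scaled to 57 uM ketoconazole as 100% inhibition.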
# [13] = biological target: Cytochrome P450 3A4 (Homo sapiens) (UniProt P08684); assay: qHTS Assay for Activators of Cytochrome P450 3A4 (AID 885; active = well fitted curve in the direction sought with a large enough effect; an effect the other way counts as inactive or inconclusive; note: nearly all actives have a fitted effect of over 65% in size)
# Summary of the method: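 Using 20nM recombinant human CYP3A4 in potassium phosphate (200mM), substrate Luciferin-PPXE at 25uM, luminescent luciferin detection followed a 60-min RT NADPH reaction; data scaled to 57 uM ketoconazole.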
# [14] = Confirmation and Secondary Assay for Modulators of Hemoglobin Beta Chain Splicing at IVS2 654 locus (AID 910; active = well fitted curve in the direction sought with a large enough effect; an effect the other way counts as inactive or inconclusive;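 note: HeLa cells stably carrying EGFP split by mutant beta-globin IVS2-654 intron; % of control where 0% means no effect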)
# Summary of the method: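 HeLa cells stably expressing EGFP interrupted by β-globin IVS2-654 intron, seeded overnight in Opti-MEM/2% FCS, then treated 2 days at 37 °C. Restored splicing read as total peak GFP intensity per well by laser scanning cytometry (488 nm excitation, 500–520 nm emission); 500 nM antisense PNA as control.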
# [15] = Confirmation and Secondary Assay for Modulators of Hemoglobin Beta Chain Splicing at IVS2 705 locus (AID 930; active = well fitted curve in the direction sought with a large enough effect; an effect the other way counts as inactive or inconclusive;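 note: HeLa cells stably expressing the EGFP-705 splicing reporter; GFP fluorescence per well restored by corrected splicing of the IVS2-705 intron in EGFP; series mostly up to about 46 µM; % of control where 0% means no effect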)
# Summary of the method: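 Assay measures total GFP intensity per well in HeLa EGFP-705 cells after 2 days with compound; mis-splicing normally truncates EGFP, so fluorescence indicates corrected splicing.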
# [16] = biological target: Luciferin 4-monooxygenase (Photinus pyralis) (UniProt P08659); assay: Biochemical firefly luciferase enzyme assay for NPC (AID 624030; active = well fitted curve in the direction sought with a large enough effect; an effect the other way counts as inactive or inconclusive;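 note: purified P. pyralis luciferase at 10 nM with luciferin and ATP substrate; series mostly up to about 59 µM; 0% = DMSO and -100% = full luciferase inhibition by PTC124 control; nearly all actives have a fitted effect of over 70% in size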)
# Luciferin 4-monooxygenase (Photinus pyralis), sequence (P08659 whole entry, looked up): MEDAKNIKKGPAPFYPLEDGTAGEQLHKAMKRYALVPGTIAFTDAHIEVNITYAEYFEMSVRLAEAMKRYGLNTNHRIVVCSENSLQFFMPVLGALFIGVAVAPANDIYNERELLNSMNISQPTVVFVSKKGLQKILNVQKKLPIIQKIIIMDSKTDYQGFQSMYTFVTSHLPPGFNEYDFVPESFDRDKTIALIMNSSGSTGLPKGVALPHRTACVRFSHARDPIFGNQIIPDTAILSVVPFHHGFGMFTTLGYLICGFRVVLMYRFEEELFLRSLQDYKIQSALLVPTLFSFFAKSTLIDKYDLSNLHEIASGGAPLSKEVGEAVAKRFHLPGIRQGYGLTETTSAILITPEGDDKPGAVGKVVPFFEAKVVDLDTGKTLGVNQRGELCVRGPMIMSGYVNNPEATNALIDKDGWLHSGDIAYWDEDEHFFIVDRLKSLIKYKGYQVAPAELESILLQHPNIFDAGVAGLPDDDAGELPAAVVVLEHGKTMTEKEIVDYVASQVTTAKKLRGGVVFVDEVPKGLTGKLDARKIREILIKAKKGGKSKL
# Summary of the method: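 Purified P. pyralis luciferase at 10 nM in 50 mM Tris Acetate (final), luminescence read within 5 minutes of enzyme addition to compounds. Activity normalised to PTC124 versus DMSO; concentration-response curves classed by r2, magnitude and activity.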
# Bile acid receptor (Homo sapiens), sequence (Q96RI1 whole entry, looked up): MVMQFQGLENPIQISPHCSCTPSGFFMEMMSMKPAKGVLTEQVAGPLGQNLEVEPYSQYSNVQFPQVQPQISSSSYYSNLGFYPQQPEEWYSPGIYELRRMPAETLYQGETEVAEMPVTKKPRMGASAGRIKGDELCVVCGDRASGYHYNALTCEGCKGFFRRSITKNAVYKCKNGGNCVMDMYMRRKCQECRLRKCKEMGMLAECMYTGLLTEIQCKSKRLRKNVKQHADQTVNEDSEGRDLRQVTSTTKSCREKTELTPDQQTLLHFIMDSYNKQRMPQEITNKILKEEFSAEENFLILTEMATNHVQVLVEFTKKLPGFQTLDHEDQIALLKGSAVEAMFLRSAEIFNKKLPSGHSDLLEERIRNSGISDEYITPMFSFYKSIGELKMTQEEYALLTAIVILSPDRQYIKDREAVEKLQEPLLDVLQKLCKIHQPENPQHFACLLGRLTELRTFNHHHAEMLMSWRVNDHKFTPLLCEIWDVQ
compound,measurement,setting,value
CC(C)(C)[C@@H](O)/C(=C\c1ccc(Cl)cc1Cl)n1cncn1,Potency,[1],44.7 µM (active)
same,activation,[2],0.6% (inactive)
same,Potency,[3],inactive
same,activity change % (negative = inhibition),[4],-11.6% (inactive)
same,Potency,[5],68.6 µM (active)
COC(=O)/C=C(\C)OP(=O)(OC)OC,activation,[2],7.79% (inactive)
same,Potency,[3],inactive
same,max response,[6],-21.6%
same,max response,[7],-22.9%
same,Potency,[5],inactive
O=C(O)C1(O)c2ccccc2-c2ccc(Cl)cc21 (stereo not drawn),activation,[8],-1.34% (inactive)
same,activation,[2],8.73% (inactive)
same,Potency,[3],inactive
same,activity change % (negative = inhibition),[4],-1.32% (inactive)
same,Potency,[5],48.6 µM (active)
same,outcome,[9],inactive
CC(C)C1(C)N=C(c2nc3ccccc3cc2C(=O)O)NC1=O (stereo not drawn),Potency,[1],inactive
same,Potency,[3],inactive
same,Potency,[10],inactive
same,max response,[7],5.36%
same,activity change % (negative = inhibition),[4],9.94% (inactive)
CCSC(=O)N(CC)C1CCCCC1,Potency,[1],inactive
same,activation,[2],-3.64% (inactive)
same,Potency,[10],inactive
same,max response,[7],-3.68%
same,outcome,[9],inactive
CCOP(=O)(OCC)SCS(=O)(=O)C(C)(C)C,activation,[8],11.8% (inactive)
same,Potency,[1],inactive
same,activation,[2],-5.69% (inactive)
same,max response,[6],-7.9%
same,Potency,[10],inactive
same,outcome,[9],inactive
Nc1cccc(Cl)c1Cl,Potency,[11],inactive
same,Potency,[1],inactive
same,activation,[2],2.15% (inactive)
same,Potency,[3],inactive
same,max response,[6],30.5%
same,max response,[7],-11.4%
same,Potency,[5],inactive
same,outcome,[9],inactive
CC(C)N(C(=O)COc1nnc(C(F)(F)F)s1)c1ccc(F)cc1,Potency,[1],inactive
same,activation,[2],0.828% (inactive)
same,Potency,[3],inactive
same,max response,[6],-37.1%
same,activity change % (negative = inhibition),[4],-0.765% (inactive)
same,Potency,[5],48.6 µM (active)
CCOC(=O)C(Cl)Cc1cc(-n2nc(C)n(C(F)F)c2=O)c(F)cc1Cl (stereo not drawn),Potency,[1],inactive
same,activation,[2],1.1% (inactive)
same,max response,[6],64.4%
same,max response,[7],14.3%
same,activity change % (negative = inhibition),[4],18.6% (inactive)
same,Potency,[5],54.5 µM (active)
same,outcome,[9],inactive
CC(C)Oc1cc(-n2nc(C(C)(C)C)oc2=O)c(Cl)cc1Cl,activation,[8],-15% (inactive)
same,Potency,[3],inactive
same,max response,[6],22.7%
same,activity change % (negative = inhibition),[4],-6.22% (inactive)
CNC(=O)Oc1cccc(N=CN(C)C)c1,Potency,[1],inactive
same,activation,[2],-2.76% (inactive)
same,max response,[6],16.5%
same,activity change % (negative = inhibition),[4],4.27% (inactive)
same,outcome,[9],inactive
O=C(Nc1ccccc1)Nc1cnns1,Potency,[1],inactive
same,activation,[2],-0.107% (inactive)
same,Potency,[3],inactive
same,max response,[6],-10.7%
same,activity change % (negative = inhibition),[4],24.1% (inactive)
O=C(NC(=O)c1c(F)cccc1F)Nc1cc(Cl)c(OC(F)(F)C(F)F)c(Cl)c1,activation,[8],7.72% (inactive)
same,Potency,[10],inactive
same,max response,[7],5.34%
same,activity change % (negative = inhibition),[4],-14.9% (inactive)
CC(C)C1(C)N=C(c2ncccc2C(=O)O)NC1=O (stereo not drawn),Potency,[1],inactive
same,activation,[2],-1.77% (inactive)
same,max response,[6],7.61%
same,Potency,[5],inactive
same,outcome,[9],inactive
CCC[CH2][Sn]([Cl])([CH2]CCC)[CH2]CCC,Potency,[1],35.5 µM (active)
same,activation,[2],7.19% (inactive)
same,max response,[7],-0.857%
COc1cc(OC)nc(NC(=O)NS(=O)(=O)c2ncccc2OCC(F)(F)F)n1,Potency,[1],inactive
same,activation,[2],0.378% (inactive)
same,max response,[6],-5.67%
same,Potency,[10],inactive
same,max response,[7],-19.3%
same,Potency,[5],inactive
CCOP(=O)(OCC)OC(Cl)C(Cl)(Cl)Cl (stereo not drawn),activation,[8],-3.01% (inactive)
same,Potency,[1],inactive
same,activation,[2],4.93% (inactive)
same,Potency,[3],inactive
same,max response,[6],51.3%
same,max response,[7],-5.65%
same,activity change % (negative = inhibition),[4],-2.35% (inactive)
same,outcome,[9],inactive
Clc1ccc(C2(Cn3cncn3)CC(Br)CO2)c(Cl)c1 (stereo not drawn),Potency,[1],inactive
same,Potency,[3],inactive
same,max response,[6],30.9%
same,max response,[7],6.2%
same,activity change % (negative = inhibition),[4],-0.525% (inactive)
CCCCCCCCCCCCCCC(Br)C(=O)O (stereo not drawn),Potency,[1],inactive
same,activation,[2],4.69% (inactive)
same,Potency,[3],inactive
same,Potency,[10],inactive
same,max response,[7],-6.32%
same,Potency,[5],21.7 µM (active)
same,outcome,[9],inactive
O=S(=O)(c1ccc(Cl)cc1)c1cc(Cl)c(Cl)cc1Cl,activation,[2],3.42% (inactive)
same,Potency,[3],inactive
same,activity change % (negative = inhibition),[4],6.33% (inactive)
CCOP(=S)(OCC)SCn1c(=O)oc2cc(Cl)ccc21,Potency,[12],794 nM (active)
same,Potency,[13],inactive
same,Potency,[14],inactive
same,outcome,[15],inactive
same,activation,[2],-2.19% (inactive)
same,Potency,[3],inactive
O=[N+]([O-])c1ccc(Cl)c([N+](=O)[O-])c1,activation,[8],-0.974% (inactive)
same,Potency,[1],35.5 µM (active)
same,activation,[2],16.6% (inactive)
same,Potency,[10],inactive
CCC(C)(NC(=O)c1cc(Cl)c(C)c(Cl)c1)C(=O)CCl (stereo not drawn),Potency,[1],inactive
same,activation,[2],-3.52% (inactive)
same,Potency,[3],inactive
same,max response,[6],31.6%
O=C1c2ccccc2C(=O)C1C(=O)C(c1ccccc1)c1ccc(Cl)cc1 (stereo not drawn),activation,[8],-4.67% (inactive)
same,max response,[6],65.6%
same,max response,[7],-4.27%
same,activity change % (negative = inhibition),[4],15% (inactive)
same,Potency,[5],54.5 µM (active)
CCC(C)(C)c1ccc(O)c(C(C)(C)CC)c1,Potency,[1],inactive
same,max response,[6],-2.29%
same,Potency,[5],61.1 µM (active)
CC1(C)CC/C(=C\c2ccc(Cl)cc2)C1(O)Cn1cncn1 (stereo not drawn),activation,[8],-0.862% (inactive)
same,Potency,[11],inactive
same,activity change % (negative = inhibition),[4],-0.512% (inactive)
same,Potency,[16],inactive
CCc1cc(C)cc(CC)c1-c1c(OC(=O)C(C)(C)C)n2n(c1=O)CCOCC2,Potency,[1],inactive
same,activation,[2],2.69% (inactive)
same,Potency,[3],inactive
same,max response,[6],34.5%
same,Potency,[10],inactive
same,max response,[7],-12.9%
same,Potency,[5],inactive
COP(=O)(OC)OC(Br)C(Cl)(Cl)Br (stereo not drawn),activation,[8],4.22% (inactive)
same,Potency,[1],inactive
same,max response,[6],-79.2%
same,Potency,[10],inactive
same,activity change % (negative = inhibition),[4],-62.2% (inactive)
same,Potency,[5],24.3 µM (active)
CC(C)[C@@H](Nc1ccc(C(F)(F)F)cc1Cl)C(=O)OC(C#N)c1cccc(Oc2ccccc2)c1 (stereo partly drawn),Potency,[3],inactive
